In the library only some 0.64% were active in any assay of this set; here they are far more common.
PKM2 activator: qHTS Assay for Activators of Human Muscle isoform 2 Pyruvate Kinase; Potency, µM (doses to about 57.5 µM), for the others: at the top dose activation, most hits filed as activators; AID 1631, 2009; hit rate 0.34% among 260,000; purified PKM2, Kinase-Glo ATP luminescence, activation; response scale: 0% is enzyme alone, no compound; note: potency is the fitted concentration of half-maximal effect; % is set by controls: 0 for no effect and ±100 for the full control effect; nearly all actives have a fitted effect of over 55% in size
Target sequence (P14618 whole entry, looked up, canonical isoform): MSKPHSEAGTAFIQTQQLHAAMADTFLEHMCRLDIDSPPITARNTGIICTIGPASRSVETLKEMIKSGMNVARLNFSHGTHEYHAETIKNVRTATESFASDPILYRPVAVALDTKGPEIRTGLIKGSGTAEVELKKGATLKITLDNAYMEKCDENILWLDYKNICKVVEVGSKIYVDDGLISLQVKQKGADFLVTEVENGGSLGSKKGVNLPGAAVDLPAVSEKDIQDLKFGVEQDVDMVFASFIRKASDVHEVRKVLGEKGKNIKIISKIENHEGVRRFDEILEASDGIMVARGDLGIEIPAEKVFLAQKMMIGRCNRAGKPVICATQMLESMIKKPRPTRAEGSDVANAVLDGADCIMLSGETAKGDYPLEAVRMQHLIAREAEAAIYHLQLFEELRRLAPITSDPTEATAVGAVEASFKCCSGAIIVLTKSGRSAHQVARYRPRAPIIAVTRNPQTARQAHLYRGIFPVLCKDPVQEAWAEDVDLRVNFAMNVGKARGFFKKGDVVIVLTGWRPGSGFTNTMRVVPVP
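hPK-M2, >95% pure; 0.1 mM ADP / 0.5 mM PEP final; imidazole pH7.2 buffer w/ 7 mM MgCl2, 50 mM KCl; 1 h RT; Kinase-Glo lum. Intermediate enzyme activity for dual inhibitor/activator qHTS.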
IL-2 act: qHTS of IL-2 Activators; IL-2 activation reporter assay, cell-based qHTS; stimulated with anti-CD3/CD4/CD28 beads; in transgenic mouse T cells; activation, % (series mostly up to about 46 µM); hit rate 0.065% among 360,000; AID 652025, 2013; in the data active = activation above about 50%; inconclusive = mostly about 30% to 49%; note: 0% is about no effect
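Readout is EGFP and DsRed signal by fluorescent plate cytometry after 18 h at 37 degrees C. Transgenic mouse T cells (750/well) received compound for 60 min before bead stimulation (anti-CD3, anti-CD4, anti-CD28); memory T cells served as non-tolerant control.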
EPAC2 agonist: qHTS for Agonist of cAMP-regulated guanine nucleotide exchange factor 4 (EPAC2): primary screen; EPAC2 activation, biochemical qHTS; response scale: 100% = 6.5 mM cAMP response; AID 720711, 2013; Rap guanine nucleotide exchange factor 4 (Homo sapiens), Q8WZA2; Potency, µM (series often up to 154 µM), for the others: top-dose activation, hits mostly activators; hit rate 0.079% among 360,000; note: potency is the fitted concentration of half-maximal effect; nearly all actives have a fitted effect of over 50% in size
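EPAC2 (100 nM) mixed with Rap1B loaded with BODIPY-GDP (250 nM) plus 50 uM unlabeled GDP; compounds pinned in, 5 min RT, then read every 5 min for 30 min (ex 480, em 540 nm). Normalized to cAMP control.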
EPAC2 antag: qHTS for Antagonist of cAMP-regulated guanine nucleotide exchange factor 2 (EPAC2): primary screen; Rap guanine nucleotide exchange factor 4 (Homo sapiens), Q8WZA2; EPAC2 GEF exchange of Rap1B-BODIPY-GDP, fluorescence; Potency, µM (titrated, usually from 114 µM), for inactives: at the top dose activity, negative = inhibition, most hits filed as inhibitors; hit rate 0.18% among 360,000; note: potency is the fitted concentration of half-maximal effect; % is set by controls: 0 for no effect and ±100 for the full control effect; nearly all actives have a fitted effect of over 45% in size
EPAC1 agonist: qHTS for Agonist of cAMP-regulated guanine nucleotide exchange factor 3 (EPAC1): primary screen. EPAC1 agonist qHTS, biochemical assay; response scale: 100% = response to 6.5 mM cAMP. Potency, µM (highest dose often 154 µM), for inactives: at the highest dose activation, actives largely listed as activators. hit rate 0.073% among 360,000. Rap guanine nucleotide exchange factor 3 (Homo sapiens), O95398; note: potency is the fitted concentration of half-maximal effect; nearly all actives have a fitted effect of over 60% in size
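Fluorescent GDP-exchange assay: 100 nM EPAC1 with 250 nM Rap1B preloaded with BODIPY-GDP and 50 uM GDP; compounds tested as concentration series, 5 min at room temperature, then read every 5 min for 30 min (ex 480/em 540 nm); normalized to 6.5 mM cAMP.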
EPAC1 antagonist: qHTS for Antagonist of cAMP-regulated guanine nucleotide exchange factor 3 (EPAC1): primary screen; Rap guanine nucleotide exchange factor 3 (Homo sapiens), O95398; EPAC1 GEF assay, Rap1b-BODIPY-GDP exchange fluorescence; Potency, µM (titrated, usually from 115 µM), without a hit: at the highest dose activity change, negative = inhibition, hits mostly inhibitors; hit rate 0.14% among 360,000; AID 720709, 2013;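 note: potency is the fitted concentration of half-maximal effect; plate controls were vehicle for no effect and positive control for full effect; nearly all actives have a fitted effect of over 50% in size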
Active calls of the source: *; ? = inconclusive; nt = not tested or not shown; [ ] = dose if it differs, or a comment. Unless noted, calls come from the whole dose curve; as a rule, active = well fitted curve in the direction sought with a large enough effect; inconclusive = small, poorly fitted or top-dose-only effect, or another doubt; inactive = no such curve, though single readings can be large; an effect the other way counts as inactive or inconclusive.

SMILES | PKM2 activator | IL-2 act | EPAC2 agonist | EPAC2 antag | EPAC1 agonist | EPAC1 antagonist
N#CCCN(C(=O)COC(=O)CCc1nc2ccccc2c(=O)[nH]1)c1ccccc1F | nt | 0 | 11% | 7% | 3% | 6%
COc1ccc(-c2csc3nc(-c4cccnc4)nc(N4CCC(C(N)=O)CC4)c23)cc1OC | 5% | -1 | 8% | 8% | -2% | -28%
Brc1cc2c(cc1CSc1ncccn1)OCO2 | 5% | -4 | 20% | 35µM* | 4% | -26%
N/C(CSc1ncccc1C(F)(F)F)=N\O | 1% | 0 | 10% | -3% | 7% | -2%
COc1ccc(S(=O)(=O)N2CCCCCC2)cc1C(=O)NCc1cccs1 | nt | -3 | 20% | 10% | 7% | 14%
CCN1C(=O)C(=CC=CN(C)c2ccccc2)SC1=S | nt | 4 | 89µM* | -3% | ? | 35%
Cc1cc(Br)c2c(c1)[C@](O)(c1cn(C)c3ccccc13)C(=O)N2C | nt | 0 | 5% | 22µM* | 3% | -8%
CCc1c(C(=O)NCc2ccccc2Cl)[nH]c(C)c1C(C)=O | 2% | 0 | -1% | 3% | -9% | -3%
CC(=O)Oc1ccc(N2C(=O)C3C4C=CC(CO)(O4)C3C2=O)cc1 (configuration not stated) | ? | -1 | 6% | 9% | -5% | -5%
Cc1cccc(C)c1NS(=O)(=O)c1ccc(OCCNS(C)(=O)=O)cc1 | 1% | 0 | 12% | -1% | 7% | 0%
Cc1ccc(-c2ccc(/C=C3\C(=O)ON=C3c3ccccc3)o2)c([N+](=O)[O-])c1 | 28µM* | -2 | 0% | ? | 5% | -29%
Cc1ccc(S(=O)(=O)N2CCCN(S(=O)(=O)c3ccc4c(c3)OCCO4)CC2)cc1 | 0.35µM* | 1 | 2% | -6% | 3% | -13%
CC[C@H](C)/C=C/C1=CC2=C(Cl)C(=O)[C@@]3(C)OC(=O)C(C(=O)[C@H](C)[C@@H](C)O)=C3C2=CO1 | nt | -2 | -14% | ? | -21% | 50µM*
N#Cc1sc2nc(-c3ccccc3)cc(-c3ccco3)c2c1N | 1% | 0 | -5% | -2% | -5% | 35µM*
Cc1cc(C)n2cc(CSc3nnnn3-c3ccccc3)nc2n1 | 8.9µM* | -1 | -2% | 7% | 2% | -5%
C#CCOCCOCCOCCNc1nc(N2CCN(C(=O)CCCCCCCCCCNC(=O)[C@H](CO)n3cc(CCCSC)nn3)CC2)nc(N2CCN(C(=O)CCCCCCCCCCNC(=O)[C@H](CCCCN)n3cc(CCO)nn3)CC2)n1 | nt | 0 | ? | ? | -8% | -24%
O=C(O)CCCCCN1C(=O)/C(=C/c2cn(-c3ccccc3)nc2-c2cccs2)SC1=S | nt | 0 | 24% | 66% | 89µM* | 50%
O=c1c2ccccc2c(C=Nc2ccccc2O)c(O)n1-c1nccs1 | -5% | 64* | 2% | 8% | -1% | 4%
O=C(NCCS(=O)(=O)N1CCN(c2cccc(Cl)c2)CC1)c1ccc2c(c1)OCO2 | nt | 4 | -4% | -9% | 35µM* | -4%
O=C(O)c1ccccc1NS(=O)(=O)c1ccc(NN=Cc2ccc(F)cc2)c([N+](=O)[O-])c1 | nt | 0 | 6% | -10% | 4% | 50µM*
Cc1cc(F)ccc1C(O)c1ncc(-c2ccc(Oc3ccccc3)cc2)[nH]1 (configuration not stated) | nt | -1 | 16% | 12% | -11% | -14%
COc1ccc(NC(=O)c2cccnc2NCCc2ccccc2)cc1 | -1% | 0 | 32µM* | -4% | 56µM* | 52%
Cc1cc2nc3c(=O)n(C4CCCCC4)c(=O)[nH]c3nc2cc1N | 7% | 4 | ? | 40% | 112µM* | 237%
O=C(CSc1nnc2c(n1)[nH]c1ccc(S(=O)(=O)N3CCOCC3)cc12)Nc1ccc(F)c(F)c1 | -11% | -2 | -7% | 0% | -16% | 2%
CC(C)O/C(=N/S(=O)(=O)c1ccc(Cl)cc1)c1ccccc1 | nt | 0 | 14% | 50µM* | 2% | 5%
SMILES | PKM2 activator | IL-2 act | EPAC2 agonist | EPAC2 antag | EPAC1 agonist | EPAC1 antagonist
O=C(O)c1cccc(S(=O)(=O)Nc2ccc([N+](=O)[O-])cc2O)c1 | -2% | 2 | 6% | 0% | -2% | -8%
Cc1ccccc1N=Cc1c(O)n(-c2nccs2)c(=O)c2ccccc12 | 6% | 2 | -3% | -3% | 5% | -15%
CCOc1cc(C(=O)N(CC)CC(=O)Nc2ccc3c(c2)OCCO3)ccc1OC | nt | 0 | 4% | -2% | 2% | -4%
Oc1ccc2ccccc2c1/C=N/Nc1nnc(-c2ncc[nH]2)c2ccccc12 | 15% | 56* | 3% | 13% | 16% | 15%
CN1C(=CC=C2C=C(I)C(=O)C(I)=C2)C(C)(C)c2ccccc21 | -24% | -7 | 1% | 21% | 10% | -9%
CCOc1ccc(/C=C/C(=O)c2c(O)c3ccccc3oc2=O)cc1 | 1% | 1 | 11% | 1% | 100µM* | 43%
O=C(NCC1CCCO1)c1ccc2c(=O)n(CC3CCCO3)c(SCC(=O)N3CCCC3)nc2c1 (configuration not stated) | -8% | 2 | 0% | 18% | -6% | 7%
OC(c1cccc(Cl)c1)c1nc(-c2ccoc2)cs1 (configuration not stated) | nt | 2 | 9% | -5% | 2% | -26%
O=C(O)c1cc(O)c2c(c1)[C@H]([C@H]1c3cc(C(=O)O)cc(O)c3C(=O)c3c(O[C@@H]4O[C@H](CO)[C@@H](O)[C@H](O)[C@H]4O)cccc31)c1cccc(OC3O[C@H](CO)[C@@H](O)[C@H](O)[C@H]3O)c1C2=O (some centres not stated) | nt | 0 | 2% | ? | -8% | 3.5µM*
CC1=CC2=C(C=O)C(=O)C(C)(O)C(O)C2=CO1 (configuration not stated) | nt | 0 | -68% | 50µM* | -64% | ?
CCCCC(=O)N(C)c1c(CC)nc2c(OCc3ccc(C(F)(F)F)cc3)cccn12 | nt | 0 | 0% | 20µM* | -15% | -23%
COc1cccc(NS(=O)(=O)c2ccc3c(c2)CCN3C(C)=O)c1 | nt | -4 | 6% | -2% | -1% | -23%
Cc1ccc(C)c(S(=O)(=O)Nc2cc(SCC(=O)O)c(O)c3ccccc23)c1 | 9% | 2 | 4% | -6% | 21% | ?
